# Assay outcomes: PubChem, National Center for Advancing Translational Sciences (NCATS)
# PNC assembly inh – blocks assembly of the perinucleolar compartment | activity change (PNC), negative = inhibition, % at 10 µM | PC3M PTB-GFP, PNC prevalence imaging, 16 h; active compounds read low | 3.1% of 140,000 active;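 active means readout at or below -70, meaning at least 70% loss of cells showing the perinucleolar compartment, a nuclear body marking cancer cells; inconclusive means readout between -30 and a set limit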
#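 Compounds are pinned in duplicate onto adhered PC3M cells stably expressing GFP-tagged PTB and incubated 16 h at 37 C. Cells are then fixed, nuclei stained with Hoechst, and PNC-positive cells counted.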
# IMPase Li cell – cell-permeable IMPase inhibitors with lithium potentiation. Potency, µM (series often up to 59.4 µM), most hits filed as inhibitors. CHO-M1 cells, IP1 TR-FRET (IP-One), carbachol + lithium. 0.35% of 210,000 active;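 further: IP1 builds up when IMPase is blocked and the TR-FRET signal falls; nearly all actives have a fitted effect of over 50% in size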
#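 CHO-M1, 2000 cells/well, 16–30 h culture; cpd + low Li+, 30 min 37C; lysis with d2-IP1/Eu-anti-IP1 Ab, 10 min RT; TR-FRET 665/620 ratio and 620 channel; AC50 via Hill.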
# ALDH1A1 block – blocks purified human ALDH1A1 activity; Potency, µM (top dose mostly 75.3 µM), usual class: inhibitors; 7.3% of 220,000 active; P00352; Purified ALDH1A1, NADH fluorescence, propionaldehyde substrate; active means well fitted inhibition curve with a large enough effect, not every such curve was filed as active; inconclusive means small, poorly fitted or top-dose-only effect, or another doubt; inactive means no such curve, though single readings can be large or run the other way
# Target sequence (P00352 whole entry, looked up): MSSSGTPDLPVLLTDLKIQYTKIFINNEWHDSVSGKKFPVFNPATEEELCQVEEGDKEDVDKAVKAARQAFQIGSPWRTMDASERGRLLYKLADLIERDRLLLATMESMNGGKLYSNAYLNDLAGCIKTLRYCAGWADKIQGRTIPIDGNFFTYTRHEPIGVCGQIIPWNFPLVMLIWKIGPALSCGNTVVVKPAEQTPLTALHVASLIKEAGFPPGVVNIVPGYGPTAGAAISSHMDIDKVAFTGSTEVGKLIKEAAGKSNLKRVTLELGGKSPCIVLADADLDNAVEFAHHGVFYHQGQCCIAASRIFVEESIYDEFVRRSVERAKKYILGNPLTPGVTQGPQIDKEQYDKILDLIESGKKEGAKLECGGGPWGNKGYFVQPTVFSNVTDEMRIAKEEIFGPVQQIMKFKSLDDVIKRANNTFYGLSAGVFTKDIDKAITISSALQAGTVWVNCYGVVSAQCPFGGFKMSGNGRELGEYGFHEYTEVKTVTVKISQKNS
# IMPase cell inh – IMPase inhibition in cells; CHO-M1 cells, IP1 accumulation, HTRF TR-FRET ratio; P97697; inhibition (IP1 accumulation), % at 46.1 µM; 120,000 tested, under 10 active; active means well fitted curve in the direction sought with a large enough effect in the signal ratio, not every such curve was filed as active; inconclusive means small, poorly fitted or top-dose-only effect, or a change in a side signal; inactive means no such curve, though single readings can be large or run the other way; the % refers to the signal ratio;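 further: cells stimulated with carbachol in lithium chloride buffer; higher means more IMPase inhibition seen as more IP1 and lower FRET ratio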
#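 CHO-M1, 2000 cells/well, cultured 16–30 h; cpd up to 46 uM; carbachol (50 uM solution, stimulation buffer w/ 50 mM LiCl, pH 7.4), 30 min 37C; IP-One TR-FRET, 10 min RT; Ex 320/Em 665, 620; Hill-fit AC50.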
# HPGD inh – HPGD (human) dehydrogenase inhibition | P15428 | purified HPGD, NADH fluorescence kinetic, PGE2 substrate | Potency, µM, most hits filed as inhibitors | 4.3% of 150,000 active; active means well fitted inhibition curve with a large enough effect, not every such curve was filed as active; inconclusive means small, poorly fitted or top-dose-only effect, or another doubt; inactive means no such curve, though single readings can be large or run the other way
# Target sequence (P15428 whole entry, looked up): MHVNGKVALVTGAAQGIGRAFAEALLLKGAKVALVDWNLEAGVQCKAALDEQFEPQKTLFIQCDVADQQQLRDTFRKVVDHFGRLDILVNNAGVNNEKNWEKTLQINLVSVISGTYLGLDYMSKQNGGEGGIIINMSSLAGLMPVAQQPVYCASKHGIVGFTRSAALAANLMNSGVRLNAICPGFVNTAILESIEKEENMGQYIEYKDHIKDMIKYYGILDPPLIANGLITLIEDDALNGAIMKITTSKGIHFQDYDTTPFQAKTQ
#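 20 nM HPGD preincubated 15 min at room temperature with compound in 50 mM Tris-HCl pH 8, 0.01% Tween 20. Started with 1 mM NAD+ and 30 uM prostaglandin E2; NADH fluorescence (360/450 nm) read 5 times over 30-s intervals, last minus first.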
# NPSR antag – antagonists of human neuropeptide S receptor cAMP signaling; Q6W5P4; CHO-NPSR cells, cAMP TR-FRET, antagonist mode; Potency, µM (doses to about 38.3 µM), most hits filed as inhibitors; 1% of 220,000 active; AID 1461; further: nearly all actives have a fitted effect of over 50% in size
# Hits are given with their value; – = inactive; ? = inconclusive; · = no result shown; [ ] = dose if it differs, or a comment. In the library only some 11% were active in any assay of this set; here they are far more common. Unless noted, the call rests on the fitted dose curve; in most records, active means well fitted curve in the direction sought with a large enough effect; inconclusive means small, poorly fitted or top-dose-only effect, or another doubt; inactive means no such curve, though single readings can be large; an effect the other way counts as inactive or inconclusive.
SMILES,PNC assembly inh,IMPase Li cell,ALDH1A1 block,IMPase cell inh,HPGD inh,NPSR antag
BrC(/C=N/Nc1nc(N2CCOCC2)nc(N2CCOCC2)n1)=C/c1ccccc1,-95.6,–,?,–,15.8µM,–
COc1cc(OC)c(C2CC(=O)N3CN(c4ccccc4C)CSC3=C2C#N)cc1OC (centres undefined),–,–,3.98µM,–,8.91µM,–
COc1ccc(OC)c(/C=N/N=C2\SCC(=O)N2Cc2ccco2)c1,–,–,5µM,·,–,–
COc1ccc(C(C)=O)cc1CSc1nc2ccccc2c(=O)n1-c1ccccc1,?,?,?,–,–,–
CCCCNC(=O)C1COc2ccccc2O1 (centres undefined),–,–,–,–,15.8µM,–
Cc1cc(C)n(Cc2ccc(C(=O)O)o2)n1,–,–,–,–,–,–
CCn1c(SCC(=O)N2CCCc3ccccc32)nnc1-c1cccs1,?,–,–,–,–,–
Fc1ccc(/C=N/n2cnn(Cc3ccccc3Cl)c2=S)cc1,·,–,20µM,·,·,–
O=C(COC(=O)Cc1ccc(S(=O)(=O)N2CCCCC2)s1)Nc1ccc2c(c1)OCO2,–,–,?,–,–,–
COCCc1ccc(OC[C@H](O)CNC(C)C)cc1,·,–,–,–,–,·
O=C(CN1CCOCC1)Nc1ccccc1Sc1ccccc1,–,–,–,–,–,–
COCC(C)OC(=O)C(C#N)c1nc2ccccc2nc1N1CCN(Cc2ccccc2)CC1 (centres undefined),–,–,?,–,–,–
COc1ccc(OC)c(CNn2c(-c3ccccc3F)nc3ccccc3c2=O)c1,·,–,?,·,·,–
C=CCN1C(=O)S/C(=C/c2ccc(Sc3nc4ccccc4[nH]3)o2)C1=O,–,–,10µM,·,–,–
Cn1cccc1Cc1nnc(SCC(=O)Nc2ccc3c(c2)OCCO3)n1CCc1ccccc1,?,–,14µM,–,–,–
COC(=O)c1sc2ncn(N)c(=O)c2c1C,·,·,·,·,·,–
CC1CCN(c2ncnc3c2cnn3-c2ccccc2)CC1,–,–,?,–,28µM,–
COc1ccc(N2CC(C)Cn3c2nc2c3c(=O)n(Cc3ccccc3)c(=O)n2C)c(OC)c1 (centres undefined),·,–,32µM,·,·,–
c1coc(-c2nnc3sc(C4CCCCC4)nn23)c1,–,–,13µM,–,25µM,?
O=C1N=C(N2CCOCC2)S/C1=C/c1ccc(-c2ccc(F)cc2)o1,·,–,–,·,·,–
Cn1c(N2CCCCC2)nc2c1c(=O)[nH]c(=O)n2C,-106,–,?,–,–,?
c1ccc(-c2nn3c(-c4ccco4)nnc3s2)nc1,–,–,24µM,–,–,–
CCOC(=O)C1=C(C)N(c2ccc(OC)cc2)C(=O)/C1=C\c1cccs1,–,–,–,·,–,–
CCOC(=O)c1c(NC(=S)Nc2ccccc2)sc2c1CCN(CC)C2,–,–,?,–,?,–
Cc1ccc(C2=N/C(=C\N3CCCCC3)C(=O)O2)cc1,–,–,?,–,?,–
SMILES,PNC assembly inh,IMPase Li cell,ALDH1A1 block,IMPase cell inh,HPGD inh,NPSR antag
O=Cc1ccc(OC(=O)c2cc(Cl)nc3ccccc23)cc1,–,–,14µM,·,–,–
O=C(N/N=C/c1cn(Cc2ccccc2)c2ccccc12)c1cccnc1,–,–,14.1µM,·,–,–
CC(=O)c1cnc2ncnn2c1C,-113.4,–,–,·,–,–
O=C(N/N=C\c1ccc(F)cc1)c1cc(OCC(F)(F)F)ccc1OCC(F)(F)F,-87,–,–,–,–,–
Cc1cccc(C)c1NC(=O)c1c(C)nn(-c2ccccc2)c1Cl,?,–,–,–[1.84 µM],–,–
COc1cccc(-c2[nH]nc3c2C(c2ccc(C)o2)C(C#N)=C(N)O3)c1 (centres undefined),–,–,–,–,?,–
COc1ccc(CCNC(=O)c2csc3c2CCCC3)cc1,·,–,0.794µM,·,·,–
CN(C)CCN(C(=O)c1ccccc1Cl)c1nc2c(Cl)cccc2s1,–,–,32µM,–,–,?
CCOC(=O)Cc1csc(NC(=O)CCSc2ccccc2)n1,·,–,?,·,·,–
Cc1ccccc1N=Cc1cccc(O)c1O,?,–,5µM,·,–,–
COc1ccc(C(=O)NC(=S)NNC(=O)COc2ccccc2)cc1,·,–,18µM,·,·,–
O=Nc1ccc(NOC(=O)c2ccccc2)cc1,–,–,?,·,–,–
CCC(=O)NC(=S)Nc1ccc(NC(=S)NC(=O)c2ccccc2)cc1,·,–,25µM,·,·,–
Oc1ccc(Br)cc1/C=N/N1CCN(Cc2cccc3ccccc23)CC1,·,·,·,·,·,–
O=C(C(Cc1ccccc1)N1C(=O)c2ccccc2C1=O)N1CCc2ccccc21 (centres undefined),-100,–,–,–,–,?
O=C(CCN1CCN(S(=O)(=O)c2ccc(Br)cc2)CC1)Nc1ccccc1F,·,–,?,·,·,–
Cc1ccc(C(c2c(O)nc3n(c2=O)CCS3)c2c(O)nc3n(c2=O)CCS3)cc1,-81,–,?,·,–,–
COc1ccc(N2CCN(C(=O)CCC(=O)c3cc(C)sc3C)CC2)cc1,·,–,–,·,·,–
O=C(c1ccco1)N(Cc1ccco1)c1ccc(O)cc1,-96,–,–,–,–,–[7.67 µM]
COc1ccc(-c2noc(CCC(=O)Nc3cccnc3)n2)cc1OC,-100,–,?,–,–,–
O=C(NNC(=S)NC(=O)c1cccnc1)c1ccc(Cl)cc1,–,–,?,–,–,–
CC(C)N1CC2=C(OC(N)=C(C#N)C2c2cccnc2)/C(=C/c2cccnc2)C1 (centres undefined),–,–,–,–,–,–
COc1ccccc1-n1c(SCC(=O)Nc2nnc(C)s2)nc2c(c1=O)SCC2,?,–,–,–,–,–
Cc1cc(Br)ccc1OCC(=O)N1CCCCCC1,–,–,?,–,39.8µM,?
Cc1cc(C(=O)O)c(C)n1-c1ccccc1,–,–,?,–,–,–
SMILES,PNC assembly inh,IMPase Li cell,ALDH1A1 block,IMPase cell inh,HPGD inh,NPSR antag
COc1cccc(N2CCN(C(=S)NCCc3ccccc3)CC2)c1,-92,–,–,–,–,–
O=C(CC12CC3CC(CC(C3)C1)C2)NCc1ccncc1,-84,–,–,–,–,–
CC(C)(C)NC(=O)CN(C(=O)c1csnn1)c1cccc2c1CCCC2,·,–,–,·,·,–
COc1cc(/C=N/NC(=O)Cc2csc(C)n2)ccc1OCC(C)C,·,–,–,·,·,–
CCOc1ccc(N2C(=O)CC(Sc3nc(CC(C)C)ccc3C#N)C2=O)cc1 (centres undefined),·,–,?,·,·,–
COC(=O)CCCC(=O)Nc1ccc(Cl)c(Cl)c1,-100,–,–,–,–,–
CSC(=NC#N)N1CCN(C(=NC#N)SC)CC1,·,–,?,·,·,–
Fc1ccc(-c2csc3nnc(SCc4cccnc4)n23)cc1,–,–,–,–,–,–
